Out of some 69,000 compounds screened, about 8,600 (12%) showed an effect of 50% or more. The entries come from a sample that favours strong results as a whole.

In the assay the test system is Plasmodium berghei. The experiment in a line: Screen against P. berghei liver stage (PbLuc), transformed with Luciferase, at 10uM. Format: functional, HepG2. As to conditions: tested at 10 uM.
Take `O=C1c2cccnc2OC(CN2CCOCC2)CN1Cc1cccs1` (stereo unspecified): the INHIBITION is listed as 15.4%. For `CC1CCc2nc(NS(=O)(=O)c3cnn(C)c3)sc2C1` (stereo unspecified), the INHIBITION was 33.4%. `CCN1CCN(C2CCN(Cc3nc(C)c(C)o3)CC2)C1=O`: the INHIBITION was 44.1%.

With `O=C(CCCN1CCOCC1)N1CCCC(CO)(CC2CC2)C1` (stereo unspecified), the INHIBITION came out at -4.21%. Regarding `Cc1nc(COc2ccc(OCC(N)=O)cc2)oc1C`, the INHIBITION worked out at -120%. For the molecule `O=C(NCCc1coc(-c2ccccc2)n1)NC1CC1`, the INHIBITION is given as 44.1%. Next, `CCn1cc(S(=O)(=O)NC(CO)Cc2c[nH]c3ccccc23)cn1` (stereo unspecified): 19.3%; `Cc1ccccc1N1CC2(CCN(Cc3nccn3C)C2)CC1=O` (stereo unspecified): 25.2%; `CCN(CC)c1ncc(S(=O)(=O)c2cccc(C)c2)c(N)n1`: 17.7%. On to `CCc1cccc2cc(CNCCOC)c(=O)[nH]c12`, for which the INHIBITION is 24.95%. Next, `Cc1noc([C@H]2C[C@@H]3CCN(C(=O)c4cccn4C)C[C@H]3O2)n1`: 25.8%.

Consider `CNC(=O)CSc1cnn(CC(=O)Nc2cccc(Cl)c2C)c(=O)c1Cl`, for which the INHIBITION is given as 45.7%.

`Cc1cnc(N2CC[C@@H]3O[C@@H](COCC(=O)N(C)C)CC[C@@H]32)nc1`: the INHIBITION was determined as 18.2%.

For `Cc1cc(CN2CCc3cncnc3C2)no1`, the INHIBITION was 23.9%. For the molecule `COC(=O)CCC(=O)NCc1cccnc1N1CCc2ccccc2C1`, the INHIBITION is -13.1%. Consider `Cc1nccc(N[C@H]2CN(CC(C)(C)N3CCOCC3)C[C@@H]2C2CC2)n1`, for which the INHIBITION is given as -10.6%.

Regarding `CS(=O)(=O)CCC(=O)Nc1nccn1Cc1ccccc1Cl`, the INHIBITION was 53.5%.

On to `Cc1cc(C(=O)NC2(c3ccc(Br)cc3)CC2)n(C)n1`, for which the INHIBITION is recorded as 47%.

Consider `CC(CC#N)N(C)Cc1ccccc1F` (stereo unspecified), for which the INHIBITION is 30.9%. As for `CSc1nccc(NCc2cc3n(n2)CCCN(C(=O)C2CCC2)C3)n1`, the INHIBITION came to 15.9%.

For the molecule `CCc1cnc2c(c1NCc1ccc(OC)cc1)c(=O)n(C)c(=O)n2C`, the INHIBITION is on record as 67.6%.

`CC1Oc2ccc(S(=O)(=O)NCCCn3ccnc3)cc2NC1=O` (stereo unspecified): the INHIBITION was 56.5%.

As to `CCSc1cc(C(=O)NCCNC(=O)Cc2ccccc2)ccn1`, the INHIBITION is recorded as 26.9%.

Consider `CN(C)CCN1C(=O)C2(CCN(CC3CC3)CC2)c2ccccc21`, for which the INHIBITION is reported as 27.6%. Turning to `Cc1nn(C)c(N2CCOCC2)c1CNC1CCc2ccccc2C1` (stereo unspecified), the INHIBITION is listed as 35.7%. Take `Cc1ccc(OCc2occc2C(=O)N2C[C@@H]3C(CN(C)C)[C@@H]3C2)cc1` (stereo partly specified): the INHIBITION is given as 32.2%. For `CCCN(CCC)c1ncc(S(=O)(=O)c2ccc(C)cc2)c(N)n1`, the INHIBITION is 20.4%. As to `O=c1c2c[nH]c(N3CCC(O)CC3)nc-2cn1Cc1cccc(F)c1`, the INHIBITION is 11.8%.

In the case of `Cc1nc(CCNC(=O)C2CCN(C(C)C)CC2)sc1Cl`, the INHIBITION is recorded as -3.72%. On to `CCc1ncnc2c1CCN(Cc1ccc(OC)cc1)CC2`, for which the INHIBITION is on record as 26.7%. Next, `CCOc1ccnc(N2CCN(C(=O)c3ccc(OC)cc3)CC2)n1`: 31.9%; `COCCN1C[C@@H]2CN(Cc3ccsc3)CCC[C@]2(C(=O)O)C1`: 3.47%; `Cc1nc(CNC(C)c2ccc(S(=O)(=O)N(C)C)cc2)no1` (stereo unspecified): 45.7%. With `Cc1nc(N2CCOCC2)nc2c1CCN(Cc1cccnc1)CC2`, the INHIBITION was 4.92%.

In the case of `CCNc1ncc(C(=O)N(C)CCc2nc3cc(Cl)ccc3[nH]2)cn1`, the INHIBITION is recorded as 41.5%.

`O=C(CSc1ncccn1)N1C[C@@H]2CC[C@H]1CN(Cc1ccncc1)C2`: the INHIBITION was 21.6%. Consider `CC(C)C(O)CNC(=O)Nc1cnn(C(C)C)c1` (stereo unspecified), for which the INHIBITION is reported as -4.73%. In the case of `CCc1ccc(CNC(=O)NC(C)CN2CCOCC2)s1` (stereo unspecified), the INHIBITION is recorded as -3.95%. As for `Cc1nn(-c2ccccc2)nc1C(=O)N1CCCC(n2cccn2)C1` (stereo unspecified), the INHIBITION was 17.4%. Regarding `O=C1CCCCN1CCc1nc(-c2cccnn2)no1`, the INHIBITION is on record as 52.9%.

Consider `c1ccc(O[C@H]2CO[C@@]3(CCN(Cc4ccc5c(c4)OCO5)C3)C2)nc1`, for which the INHIBITION is reported as 71.9%. The same measure for `CC(=O)N1CCC2(CC1)CCN(C(=O)c1ccc(F)c(C(F)(F)F)c1)C2`: 12.4%; for `Cc1ccc2c(c1)C(N1CCOCC1)CC21CCNCC1` (stereo unspecified): 38.5%. As for `COCc1nc(-c2ccc(S(=O)(=O)N3CCCC3)cc2)cs1`, the INHIBITION is on record as 61%. For the molecule `COc1ccc(C[C@H]2CN(C(=O)c3ccncc3)CC[C@@H]2OC)cc1`, the INHIBITION was 34.1%. Turning to `Cc1ccc(N2CC[C@H]3O[C@@H](C(=O)N4CCCCO4)CC[C@H]32)nn1`, the INHIBITION is recorded as 3.69%. For the molecule `Cc1cc(N)nc(SC2CCN(c3ccccc3F)C2=O)n1` (stereo unspecified), the INHIBITION is on record as 56.5%. Regarding `CCN(CC)C(CNCc1cc(F)cc(F)c1)c1ccco1` (stereo unspecified), the INHIBITION is recorded as 34.1%. For the molecule `COc1ccc(-c2cc(N)on2)cc1OC`, the INHIBITION is listed as 26.3%.

Take `CS(=O)(=O)NCCNCc1ccc(Br)s1`: the INHIBITION came to -40.7%. As for `O=C1C[C@H]2[C@H](CCN2C(=O)c2cc[nH]n2)N1Cc1cccnc1`, the INHIBITION came out at 40.8%. The same measure for `COc1ccc(CC(=O)N2CCC(Nc3ccc(C)nn3)CC2)cc1`: -16%; for `Cc1ccsc1CN(CCCN(C)C)Cc1ccccn1`: 2.6%. Next, `Cc1noc(C)c1-c1ccc(C2CCCN2C(=O)c2cnn(C)c2)nc1` (stereo unspecified): -32.2%. Next, `Cc1nnc(NC(=O)NCc2ccc(N3CCC(C)CC3)nc2)s1`: 33.3%; `CN(Cc1ccco1)C(=O)c1cccc(N2CCCC2=O)c1`: -27.9%.

Regarding `O=C(c1ccnn1-c1ccc2ccccn12)N1CCOCC1`, the INHIBITION is reported as 13.1%. In the case of `CC1=C(C#N)C(=O)NC(=O)/C1=C\c1c(C)[nH]n(-c2ccccc2)c1=O`, the INHIBITION is given as -25.6%. Consider `OC1CCN(C2CCN(Cc3cnc(-c4cccs4)nc3)CC2)CC1`, for which the INHIBITION was found to be 25.1%.

With `O=C(CS(=O)(=O)C1CCCC1)NC1CCc2nccn2C1` (stereo unspecified), the INHIBITION is recorded as 19.2%. Consider `Cc1ccc(C(CNCc2ncc[nH]2)N2CCOCC2)s1` (stereo unspecified), for which the INHIBITION worked out at 60.3%. For `CS(=O)(=O)Cc1ccc(C(=O)NCc2ccc(Cl)cc2Cl)cc1`, the INHIBITION is reported as 29.4%. As for `O=c1oc(-c2ccc(F)cc2)nn1CC1CCCCO1` (stereo unspecified), the INHIBITION is 59.3%. In the case of `COc1ccc(N(c2ccc(OC)cc2)c2ccc(C(=O)O)s2)cc1`, the INHIBITION is reported as 69.3%. Next, `O=C(NCCNc1cnccn1)N1CCCC1`: 19.4%; `CN(C)CCOCc1cncc2c1CCN(C1CCOCC1)C2`: 12.6%; `CC(=O)N1C[C@H]2CC[C@@H](C1)N(S(=O)(=O)c1ccc(C#N)cc1Cl)C2`: 38.3%.

As for `COCC(=O)N1Cc2c(-c3cccc(C)c3)nc(N)nc2C1C` (stereo unspecified), the INHIBITION is on record as -24.1%. For the molecule `COCC(=O)NCCCn1ncc2c(C)cccc21`, the INHIBITION was 20.1%.

With `CCN(Cc1cccc(-c2ccncc2)c1)S(C)(=O)=O`, the INHIBITION is 29.6%.

Turning to `Cc1cc(C)c2c(c1)NC(=O)C2CC(=O)O` (stereo unspecified), the INHIBITION is 27.6%. Next, `COCCN1CCC(NCc2ccc(Cl)cc2)C1` (stereo unspecified): 23.4%; `O=C(NCc1cccnc1)c1ccc2nccn2c1`: 32.5%; `CCc1cnc(NCC(C)Oc2cccnc2)nc1` (stereo unspecified): -5.19%.

With `Cn1nccc1-c1ncc2c(c1C(=O)O)CCN(Cc1ccccc1)C2`, the INHIBITION is 58.7%. Turning to `COc1ccc(C(=O)Nc2n[nH]c(C3CCCO3)n2)cc1` (stereo unspecified), the INHIBITION is 32.3%.

Consider `O=C(c1nc(=O)[nH][nH]1)N1CCCC(c2cc(C(F)(F)F)[nH]n2)C1` (stereo unspecified), for which the INHIBITION came out at 29.1%. The same measure for `O=C(NCC1CC1)C1CN(C(=O)Nc2ccccc2)CC12CCOCC2` (stereo unspecified): 19.4%; for `CN(CC1CCN(CCO)CC1)CC(O)c1ccc(F)c(F)c1` (stereo unspecified): 49.9%. As for `COC(=O)c1cccc(S(=O)(=O)NC(=O)COC2CCCC2)c1`, the INHIBITION was determined as 15.5%.

Take `COCCNc1ccccc1CNC(=O)NCc1nc(C)c(C)s1`: the INHIBITION is recorded as 72%. For `CC(NC(=O)c1ccsc1)c1ccc2c(c1)NC(=O)CO2` (stereo unspecified), the INHIBITION stood at 29.25%. Turning to `CCc1cnc(CNC(=O)NC2CCN(C3CCCC3)CC2)s1`, the INHIBITION was found to be -104%. Next, `COc1ccc(CC(=O)NC(C)c2nc3cccnc3n2C(C)C)cc1` (stereo unspecified): 90.5%; `CCc1ccc(CN2C[C@@H](c3nc(C)no3)C[C@H]3OCC[C@H]32)o1`: -2.72%.

Regarding `CC(C)(C)NC(=O)COc1ccc(Oc2ccccn2)cc1`, the INHIBITION is reported as 23.7%. `CN1CCC(N[C@@H]2CO[C@H](CNC(=O)Nc3ccccc3)[C@H]2O)CC1`: the INHIBITION was determined as 60.1%. As to `CCOC1CCC2(CCN(C(=O)c3csnn3)CC2)c2ccccc21` (stereo unspecified), the INHIBITION is listed as 56.4%. Next, `Cc1nnsc1C(=O)N1CCCC(n2nnc3cc(F)ccc32)C1` (stereo unspecified): 52%. As for `Cc1ccc(C(=O)N(C)Cc2cc(C)on2)cn1`, the INHIBITION is 21.5%. For the molecule `COCC1c2c(cnn2CC2CC2)CCN1Cc1ccc(OC)cc1` (stereo unspecified), the INHIBITION was 53.1%. For the molecule `CC(=O)N1CCCC1c1cccc(Cc2ccccc2Cl)n1` (stereo unspecified), the INHIBITION was 38.2%. Regarding `O=C(Nc1ccc2c(c1)C(=O)NC2)c1ccc(S(=O)(=O)C(F)(F)F)cc1`, the INHIBITION is reported as 55%. With `Cc1cc(NC(=O)c2nc(N3CCCC3)ncc2Cl)nc(C(C)C)n1`, the INHIBITION was found to be 66.8%.

Regarding `Cc1cnc(NCc2cnn(C)c2)nc1-c1cnn(C)c1`, the INHIBITION is 61.2%. With `CC(C)c1nccn1C1CCCN(C(=O)c2ccc3nncn3c2)C1` (stereo unspecified), the INHIBITION was 36.1%. Turning to `O=C(c1ccsc1)N1CCc2onc(COc3ccccn3)c2C1`, the INHIBITION was 45.8%. As for `O=C(O)C1CCCN1c1nc(-c2ccc(Cl)cc2)cc(C(F)(F)F)n1` (stereo unspecified), the INHIBITION was 26.7%.

As for `CN(CCc1ccccc1)c1cnn(CC(=O)N2CCOCC2)c(=O)c1`, the INHIBITION amounted to 20.2%. For `OC1COCCN(Cc2cccc(N3CCOCC3)c2)C1` (stereo unspecified), the INHIBITION turned out to be 15.9%. The same measure for `COc1ccc(C)cc1C(C)NC(=O)CCn1cncn1` (stereo unspecified): 19.2%. On to `CCc1noc(CN2CCN(C(=O)N(CC)CC)CC2)n1`, for which the INHIBITION is -7.31%. In the case of `CCc1nc(C2CCCN(C(=O)c3ccc(Cl)cc3)C2)no1` (stereo unspecified), the INHIBITION was 23.4%. Regarding `CS(=O)(=O)CCSCc1ccc(Br)c(F)c1`, the INHIBITION turned out to be 50.7%. With `Oc1nc(N2CCCC2)nc2c1CCN(Cc1cccnc1)CC2`, the INHIBITION is 24.8%. Turning to `CCNC(=O)O[C@H]1COCCN(c2nc3ccccc3s2)C1`, the INHIBITION is reported as -3.58%.

The record behind these values is ChEMBL document CHEMBL4513216, “Probing the Open Global Health Chemical Diversity Library for Multistage-Active Starting Points for Next-Generation Antimalarials” (ACS Infect Dis, 2020).
